Measured values published in PubChem BioAssay (NCATS).
“And” between values parts separate entries of the source, which are not always exact repeats. Equal entries are not always repeated. Inconclusive results are not listed. Where a call stands in place of a potency, no number is given. The source made the active and inactive calls. Unless noted, calls follow the shape of the full dose curve.

Assays:
[1] = target: Glucocorticoid receptor (Homo sapiens) (UniProt P04150); test: qHTS assay for small molecule antagonists of glucocorticoid receptor signaling (AID 588533; active = well fitted inhibition curve with a large enough effect in the signal ratio, with a control signal flat, not every such curve was filed as active; the % refers to the signal ratio;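 also: cells stimulated with 2 nM dexamethasone as agonist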)
In short: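 Antagonist-mode qHTS: compound titrations added to GRE-bla HeLa cells, then dexamethasone 2 nM final; 18 h, 37 C. CCF4 FRET fluorescence normalized to dexamethasone and DMSO; IC50 from Hill fit.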

[2] = qHTS assay for small molecule antagonists of peroxisome proliferator-activated receptor delta signaling (AID 588535; active = well fitted inhibition curve with a large enough effect in the signal ratio, with a control signal flat, not every such curve was filed as active; the % refers to the signal ratio;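 as to max response: cells co-treated with a PPAR-delta agonist as stimulator during compound exposure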); conditions: HEK293T PPARd-UAS-bla, beta-lactamase FRET ratio, 18 h; 460 nm channel
In short: (§1)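 Antagonist-mode qHTS using GeneBLAzer PPAR-delta-UAS-bla HEK293T cells; compound exposure 18 hrs at 37 C over a titration. Ratiometric CCF4 fluorescence at 460/530 nm; concentration-response points fitted to the Hill equation.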

[3] = target: Peroxisome proliferator-activated receptor delta (Homo sapiens) (UniProt Q03181); test: as above
In short: as §1

[4] = target: Peroxisome proliferator-activated receptor gamma (Homo sapiens) (UniProt P37231); test: qHTS assay for small molecule agonists of peroxisome proliferator-activated receptor gamma signaling (AID 588536; active = well fitted curve in the direction sought with a large enough effect in the signal ratio, with a control signal flat, not every such curve was filed as active; the % refers to the signal ratio)
In short: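 Using GeneBLAzer HEK293 cells, response was quantified by CCF4 fluorescence and normalized between basal DMSO (0%) and rosiglitazone 2 uM (100%); curves yielded half-maximal stimulation concentration and efficacy.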

[5] = target: Peroxisome proliferator-activated receptor gamma (Homo sapiens) (UniProt P37231); test: qHTS assay for small molecule antagonists of peroxisome proliferator-activated receptor gamma signaling (AID 588537; active = well fitted inhibition curve with a large enough effect in the signal ratio, with a control signal flat, not every such curve was filed as active; the % refers to the signal ratio;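 also: reporter cells co-stimulated with 50 nM rosiglitazone agonist during compound treatment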)
In short: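 Cell-based beta-lactamase assay; GW9662 served as the antagonist control. Stimulation used rosiglitazone, final 50 nM, 16 h, 37 C.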

[6] = target: Vitamin D3 receptor (Homo sapiens) (UniProt P11473); test: qHTS assay for small molecule antagonists of vitamin D receptor signaling (AID 588541);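 also: receptor activated by calcitriol during compound treatment; series mostly up to about 77 µM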
In short: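 Antagonist-mode beta-lactamase reporter assay: HEK293T VDR-UAS-bla cells were exposed to titrated compound alongside 1-alpha,25-dihydroxyvitamin D3 at 3 nM final for 16 h. Values were normalized to the 50 nM agonist control and DMSO basal, with IC50 and efficacy from Hill equation fits.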

[7] = target: Vitamin D3 receptor (Homo sapiens) (UniProt P11473); test: qHTS assay for small molecule agonists of vitamin D receptor signaling (AID 588543)
In short: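 Reporter cells (HEK293T, VDR-UAS-bla) were seeded in medium with 2% charcoal-stripped serum and incubated 5 h, then compounds in concentration series were added for 16 h at 37 °C. Stimulation was scaled between DMSO basal and 50 nM 1α,25-dihydroxyvitamin D3.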

[8] = target: Glucocorticoid receptor (Homo sapiens) (UniProt P04150); test: qHTS assay for small molecule agonists of glucocorticoid receptor signaling (AID 588532; active = well fitted curve in the direction sought with a large enough effect in the signal ratio, with a control signal flat; the % refers to the signal ratio); conditions: HeLa MMTV-bla, beta-lactamase ratio, agonist, 18 h; stronger effect = higher value; percent of dexamethasone control, DMSO zero
In short: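 Using MMTV-bla HeLa cells in medium with 1% stripped FBS and 25 mM HEPES, compounds were titrated and incubated overnight-length (18 h). Beta-lactamase cleavage of CCF4 was quantified by dual-emission fluorescence.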

Peroxisome proliferator-activated receptor gamma (Homo sapiens), sequence (P37231 whole entry, looked up): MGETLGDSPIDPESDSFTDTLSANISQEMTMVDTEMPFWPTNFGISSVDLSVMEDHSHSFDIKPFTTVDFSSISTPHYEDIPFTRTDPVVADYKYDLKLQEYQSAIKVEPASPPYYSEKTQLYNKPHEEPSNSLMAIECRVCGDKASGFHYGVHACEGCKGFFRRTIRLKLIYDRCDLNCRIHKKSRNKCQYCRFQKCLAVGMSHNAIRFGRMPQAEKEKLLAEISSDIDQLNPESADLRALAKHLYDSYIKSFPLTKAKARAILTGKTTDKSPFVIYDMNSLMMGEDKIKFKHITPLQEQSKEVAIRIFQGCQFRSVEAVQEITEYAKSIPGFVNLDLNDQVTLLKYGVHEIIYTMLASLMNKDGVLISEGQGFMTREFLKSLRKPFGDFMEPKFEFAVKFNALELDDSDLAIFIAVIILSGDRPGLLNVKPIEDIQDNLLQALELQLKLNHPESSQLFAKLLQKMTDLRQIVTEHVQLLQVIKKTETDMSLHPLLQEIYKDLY
Glucocorticoid receptor (Homo sapiens), sequence (P04150 whole entry, looked up): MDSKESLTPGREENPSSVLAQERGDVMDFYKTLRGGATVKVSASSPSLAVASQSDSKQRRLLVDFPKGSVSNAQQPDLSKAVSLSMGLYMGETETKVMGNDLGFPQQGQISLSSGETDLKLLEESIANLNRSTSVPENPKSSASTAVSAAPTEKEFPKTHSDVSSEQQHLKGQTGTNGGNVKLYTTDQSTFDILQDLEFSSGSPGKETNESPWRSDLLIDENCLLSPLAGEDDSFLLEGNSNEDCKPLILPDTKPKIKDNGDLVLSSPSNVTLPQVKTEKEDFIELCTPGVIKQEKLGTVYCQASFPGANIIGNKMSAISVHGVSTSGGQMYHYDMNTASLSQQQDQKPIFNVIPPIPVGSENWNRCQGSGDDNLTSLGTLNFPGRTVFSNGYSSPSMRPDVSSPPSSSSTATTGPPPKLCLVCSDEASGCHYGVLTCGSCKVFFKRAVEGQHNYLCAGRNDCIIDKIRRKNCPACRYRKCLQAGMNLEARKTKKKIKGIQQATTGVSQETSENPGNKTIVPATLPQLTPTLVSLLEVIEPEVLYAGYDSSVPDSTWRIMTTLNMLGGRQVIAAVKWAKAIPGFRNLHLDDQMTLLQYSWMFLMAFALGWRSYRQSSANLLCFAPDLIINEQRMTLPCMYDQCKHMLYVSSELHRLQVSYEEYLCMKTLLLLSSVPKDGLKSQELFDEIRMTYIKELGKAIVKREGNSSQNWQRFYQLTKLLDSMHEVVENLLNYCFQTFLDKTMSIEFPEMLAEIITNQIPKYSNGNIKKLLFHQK
Vitamin D3 receptor (Homo sapiens), sequence (P11473 whole entry, looked up): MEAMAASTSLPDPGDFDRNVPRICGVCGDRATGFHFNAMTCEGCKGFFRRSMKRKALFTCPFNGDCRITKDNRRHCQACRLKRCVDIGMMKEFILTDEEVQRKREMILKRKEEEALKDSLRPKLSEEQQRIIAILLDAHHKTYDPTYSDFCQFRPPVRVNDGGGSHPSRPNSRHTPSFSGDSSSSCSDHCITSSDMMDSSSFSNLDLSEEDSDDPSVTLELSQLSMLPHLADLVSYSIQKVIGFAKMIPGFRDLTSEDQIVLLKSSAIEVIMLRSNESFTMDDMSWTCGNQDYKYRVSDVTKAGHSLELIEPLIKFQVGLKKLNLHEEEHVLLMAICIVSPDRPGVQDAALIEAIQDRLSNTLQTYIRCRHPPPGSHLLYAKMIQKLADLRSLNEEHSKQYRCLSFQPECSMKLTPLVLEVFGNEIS
Peroxisome proliferator-activated receptor delta (Homo sapiens), sequence (Q03181 whole entry, looked up): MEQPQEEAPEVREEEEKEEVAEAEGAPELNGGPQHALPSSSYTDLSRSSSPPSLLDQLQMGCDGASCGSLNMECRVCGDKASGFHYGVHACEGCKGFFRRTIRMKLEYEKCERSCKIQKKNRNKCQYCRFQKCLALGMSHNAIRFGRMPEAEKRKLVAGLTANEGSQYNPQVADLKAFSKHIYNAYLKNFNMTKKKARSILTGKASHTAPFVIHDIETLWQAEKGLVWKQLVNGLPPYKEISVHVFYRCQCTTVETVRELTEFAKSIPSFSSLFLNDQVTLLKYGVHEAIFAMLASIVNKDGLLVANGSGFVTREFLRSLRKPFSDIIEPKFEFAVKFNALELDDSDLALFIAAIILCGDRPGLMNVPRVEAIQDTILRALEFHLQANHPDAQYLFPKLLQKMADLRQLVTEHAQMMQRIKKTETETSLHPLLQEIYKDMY

SMILES | outcome [1] | max response [2] | Potency [3] | outcome [4] | outcome [5] | outcome [6] | outcome [7] | activation [8]
NC(=O)c1cccc([N+](=O)[O-])c1 | inactive | -10.1% | inactive | inactive | inactive | – | – | –
C=CCCC | inactive | 0.0312% | inactive | – | – | inactive | inactive | –
CC(=O)c1ccccc1[N+](=O)[O-] | – | 4.84% | inactive | inactive | inactive | inactive | inactive | –
O=C(O[C@@H](C(=O)O)[C@@H](OC(=O)c1ccccc1)C(=O)O)c1ccccc1 | inactive | -10.6% | inactive | inactive | – | – | – | –
CCCCC(CC)C(=O)O (centres undefined) | – | 18% | inactive | inactive | – | – | – | –
Nc1ccc(F)cc1F | inactive | -4.23% | inactive | inactive | – | inactive | inactive | –
O=Cc1c(Cl)cccc1Cl | inactive | -29.6% | inactive | inactive | inactive | inactive | inactive | –
CC(C)N=C=NC(C)C | inactive | – | – | – | inactive | inactive | inactive | –
NC(=O)c1ccccc1[N+](=O)[O-] | – | -1.98% | inactive | inactive | inactive | – | – | –
CCCOCC(C)O (centres undefined) | – | -0.284% | inactive | inactive | inactive | inactive | – | –
CC(C)CO | inactive | – | – | – | – | inactive | inactive | –
CC(=O)OC(C)=O | inactive | – | – | inactive | – | inactive | inactive | –
Cc1cc(C)cc(O)c1 | inactive | 32.1% | inactive | inactive | – | inactive | inactive | –
C=Cc1ccccn1 | inactive | – | – | inactive | inactive | inactive | inactive | –
OC/C(Br)=C(\Br)CO | inactive | – | – | inactive | inactive | inactive | inactive | –
O=C(Cl)c1c(Cl)cccc1Cl | inactive | -5.79% | inactive | inactive | – | inactive | inactive | –
CC(=O)c1ccc([N+](=O)[O-])cc1 | inactive | 10.4% | inactive | inactive | – | inactive | inactive | –
CC1=C(/C=C/C(C)=C/C=C/C(C)=C\C=O)C(C)(C)CCC1 | – | – | – | – | – | inactive | inactive | 1.42% (inactive)
CCNS(=O)(=O)c1ccc(C)cc1 | inactive | 8.52% | inactive | inactive | – | – | – | –
CC(=O)c1nccs1 | inactive | -6.53% | inactive | inactive | – | inactive | inactive | –
ON=C1CCCCC1 | inactive | -2.32% | inactive | inactive | – | inactive | inactive | –
NC(=O)NC(N)=O | – | 34.3% | inactive | inactive | – | – | – | –
O=[N+]([O-])c1cccc(Cl)c1 | – | 4.21% | inactive | inactive | inactive | inactive | inactive | –
NS(=O)(=O)O | inactive | -9.24% | inactive | inactive | inactive | inactive | inactive | –
c1ccc2n[nH]nc2c1 | – | -32.1% | inactive | inactive | – | – | – | –

SMILES | outcome [1] | max response [2] | Potency [3] | outcome [4] | outcome [5] | outcome [6] | outcome [7] | activation [8]
OC1CCCC1 | inactive | – | – | inactive | inactive | inactive | inactive | –
O=C(O)/C=C/C(=O)O | inactive | -32% | inactive | – | – | inactive | inactive | –
C=CCCCC | – | 22.6% | inactive | inactive | inactive | inactive | inactive | –
CCOC(=O)C(C)C(C)=O (centres undefined) | inactive | – | – | – | – | – | – | –
Cc1ccc(Br)cc1 | inactive | 4.44% | inactive | inactive | inactive | inactive | inactive | –
Nc1ccccc1[N+](=O)[O-] | inactive | 35.9% | inactive | inactive | inactive | – | – | –
CC(C)=CCl | inactive | 6.55% | inactive | – | – | inactive | inactive | –
O=C(O)CNC(=O)c1ccc(CO)o1 | – | 35.1% | inactive | inactive | inactive | – | – | –
c1ccc2c(c1)Oc1ccccc1S2 | inactive | 19.7% | inactive | – | – | inactive | inactive | –
c1ccc2c(c1)ccc1ncccc12 | inactive | 23.6% | inactive | inactive | – | – | – | –
C/C(C=O)=C/c1ccccc1 | – | -13.6% | inactive | inactive | – | inactive | inactive | –
C1CCCC1 | – | – | – | inactive | inactive | inactive | inactive | –
CCCCCCCCN | – | 13.3% | inactive | inactive | inactive | inactive | inactive | –
ClC/C=C/CCl | – | – | – | inactive | inactive | inactive | inactive | –
C[C@@H]1CC2(OC3C[C@@]4(C)C5=CC[C@H]6C(C)(C)C(O[C@@H]7OC[C@@H](O)[C@H](O)[C@H]7O)CC[C@@]67C[C@@]57CC[C@]4(C)C31)OC(O)C1(C)OC21 (some centres undefined) | – | – | – | – | – | inactive | – | –
COC(=O)CS | – | – | – | – | – | inactive | inactive | –
CC(C)C=O | – | -3.06% | inactive | inactive | – | inactive | inactive | –
O=C(O)CN(CC(=O)O)CC(=O)O | – | – | – | inactive | inactive | – | – | –
CC(=O)CCc1ccccc1 | – | – | – | inactive | – | inactive | inactive | –
CCCCC(CC)CNCC(CC)CCCC (centres undefined) | – | 11.3% | inactive | – | – | inactive | inactive | –
COC(=O)CC#N | – | – | – | inactive | inactive | inactive | inactive | –
C/C=C(/C)C#N | – | 26.2% | inactive | – | – | inactive | – | –
COC(=O)c1ccccc1 | – | 19.3% | inactive | inactive | inactive | inactive | inactive | –
CC(=O)OCc1ccco1 | – | -12.4% | inactive | inactive | – | inactive | inactive | –
CCN(C(=O)N(CC)c1ccccc1)c1ccccc1 | – | – | – | inactive | – | – | – | –

SMILES | outcome [1] | max response [2] | Potency [3] | outcome [4] | outcome [5] | outcome [6] | outcome [7] | activation [8]
CCCCCNCCCCC | – | -18.6% | inactive | – | – | inactive | inactive | –
CCCCC(CC)COCC1CO1 (centres undefined) | – | – | – | inactive | – | inactive | inactive | –
c1ccc(Nc2ccccc2)cc1 | – | -10.2% and 19.6% | inactive | inactive | inactive | inactive | inactive | –
CC1CCCO1 (centres undefined) | – | 6.05% | inactive | inactive | – | inactive | inactive | –
NCCCCCCN | – | -19.3% | inactive | inactive | inactive | inactive | inactive | –
Cc1cccc(C)c1 | – | -14.1% | inactive | – | inactive | inactive | inactive | –
Nc1cc([N+](=O)[O-])ccc1C(=O)O | – | -33% and 11% | inactive | inactive | inactive | inactive | inactive | –
Cc1ccccc1C(=O)O | – | – | – | inactive | – | inactive | inactive | –
Cc1ccc(C(C)(C)C)cc1 | – | -8.71% | inactive | – | – | inactive | inactive | –
Cc1cscn1 | – | -36.6% | inactive | inactive | inactive | inactive | inactive | –
C=C(C)C(N)=O | – | – | – | inactive | – | inactive | inactive | –
O=C(O)c1cc(Cl)cc(Cl)c1 | – | 29.5% | inactive | – | inactive | – | – | –
CC(C)(C)OCC1CO1 (centres undefined) | – | – | – | – | – | inactive | inactive | –
S=C([S-])NCCNC(=S)[S-].[Zn+2] | – | – | – | inactive | inactive | – | inactive | –
Cc1ccc2c(c1[N+](=O)[O-])C(=O)c1ccccc1C2=O | – | – | – | inactive | – | inactive | inactive | –
CCOc1cccc(N)c1 | – | -10.6% | inactive | inactive | inactive | inactive | inactive | –
Cc1cccc(C(=O)O)c1[N+](=O)[O-] | – | – | – | inactive | inactive | inactive | inactive | –
Cc1ccccc1C=O | – | – | – | inactive | – | inactive | inactive | –
Cc1cccc(C)c1O | – | -20.4% | inactive | inactive | inactive | inactive | inactive | –
O=Cc1ccccc1Cl | – | – | – | – | – | inactive | inactive | –
CCC=O | – | -3.11% | inactive | inactive | – | inactive | inactive | –
Cc1cccc2ccccc12 | – | – | – | inactive | inactive | inactive | inactive | –
[O-]/[N+](=N\O)c1ccccc1 | – | – | – | inactive | – | inactive | inactive | –
Nc1ccccc1S(=O)(=O)O | – | -23.8% | inactive | inactive | inactive | inactive | inactive | –
N#CCc1ccccc1[N+](=O)[O-] | – | 42% | inactive | – | – | inactive | inactive | –
